Screens deposited in PubChem by several laboratories.
Only a selection was taken, and hits are over-represented in it overall.
RmlCD inh 1536: blocks M. tuberculosis RmlC and RmlD coupled enzymes; P9WH09+P9WH11; RmlC+RmlD coupled enzyme assay, percent inhibition; primary screen in compound mixtures; inhibition, % at 3.6 µM; 160,000 tested, 0.03% active; in the data active = inhibition mostly above about 34%, no sharp cut-off
YopH inh: YopH (Yersinia) phosphatase inhibition | fluorescence Ex485/Em525 | inhibition, % (no concentration beside the values) | 140,000 tested, 0.16% active | AID 898; in the data active = inhibition above about 50%
Numbers stand for hits; i = inactive; nt = not tested or not shown.

SMILES | RmlCD inh 1536 | YopH inh
CC(NC(=O)C1CCC(CNS(=O)(=O)c2ccccc2)CC1)c1ccc2c(c1)OCCO2 (stereo not drawn) | i | nt
O=C(c1ccco1)[C@@H]1[C@@H]2C(=O)N(c3ccc(F)cc3)C(=O)[C@@H]2[C@H]2C=Cc3ccccc3N21 | i | i
CCN(CC)c1ccc(NC(=O)c2cc(OC)cc(OC)c2)c(C)c1 | i | i
COc1ccccc1-c1c(C)oc2c(CN3CCN(C)CC3)c(O)ccc2c1=O | nt | i
CNC(=O)c1cc2c(s1)-c1ccccc1CC2 | 57 | nt
O=C(COC(=O)c1ccccc1F)Nc1cccnc1Cl | i | nt
COc1ccccc1-c1c(C)oc2c(CN3CCN(CCO)CC3)c(O)ccc2c1=O | 56 | i
Cc1cc(C)cc(N=Cc2ccc([N+](=O)[O-])s2)c1 | i | 86
COc1ccc(NC(=O)N2CCCC(C(=O)NC(C)C)C2)cc1 (stereo not drawn) | nt | i
CC(C)(C)c1cc(C(=O)Nc2ccccc2)ccn1 | i | i
Cc1nc2ccccc2nc1N/N=C/c1ccc(O)cc1 | i | nt
CCOc1ccc(-c2nnc3ccc(SCC(=O)Nc4nc5ccccc5s4)nn23)cc1 | i | 65
Cc1c([N+](=O)[O-])c(C/C=N/O)nn1C | i | nt
Cc1ccc2c(c1)SC1=NC(c3ccccc3)(C(F)(F)F)NC(=O)N12 (stereo not drawn) | nt | i
Fc1ccc(-c2nc3ccccc3[nH]2)cc1 | i | nt
O=C(N/N=C/c1ccccn1)c1cccs1 | i | nt
CCN(CC)c1ccc(N=Cc2ccc(N(CC)CC)cc2O)cc1 | nt | i
CC(=O)[C@@H]1[C@@H]2C(=O)N(c3ccc(F)c(Cl)c3)C(=O)[C@@H]2C2c3ccccc3C=CN21 (stereo partly drawn) | nt | 71
O=C(NCC1CCCO1)c1coc2nc3ccccc3nc12 (stereo not drawn) | i | i
CCOC(=O)c1sc(NC(=O)CSc2nc(-c3ccco3)cc(C(F)(F)F)n2)c(C(=O)OC(C)C)c1C | nt | i
O=c1[nH]c(Nc2ccc(F)cc2)cc2ccccc12 | i | 90
CCOC(=O)CNc1c(-c2ccc(Cl)cc2)nc2cnccn12 | nt | i
O=C(NNc1cccc(Cl)c1)c1cccnc1Oc1ccccc1 | i | nt
Cc1nc2ccccc2c(=O)n1NC(=O)c1c(O)c2c(n(CC(C)C)c1=O)CCCC2 | i | 84
CC(C)(CC(=O)O)CC(=O)Nc1ccc(Oc2ccc(C(C)(C)C)cc2)nc1 | i | nt
SMILES | RmlCD inh 1536 | YopH inh
CCCCCCc1nc2ccccc2c(=O)n1NC(=O)c1c(O)c2c(n(CC(C)C)c1=O)CCCC2 | i | i
CCN(CC)c1ccc(NC(=O)c2cccc(OC)c2)c(C)c1 | i | 51
Cc1ccccc1Nc1cc2ccccc2c(=O)[nH]1 | i | 101
COc1ccc(-c2nc(C#N)c(NCCCN3CCOCC3)o2)cc1 | i | i
Cc1cccn2c(=O)c3cc(C(=O)NC(C)C)c(=N)n(Cc4ccncc4)c3nc12 | i | i
O=C(O)c1ccc(-c2nc3ccccc3[nH]2)cc1 | 95 | i
Cc1ccc(S(=O)(=O)NC(CC(C)C)C(=O)Oc2ccc3c4c(c(=O)oc3c2)CCC4)cc1 (stereo not drawn) | i | i
CC(C)(C)c1cc(OC(=O)c2ccccc2F)ccc1O | i | nt
CCOc1ccc(S(=O)(=O)Nc2ccc(O)c(Sc3ncn[nH]3)c2)cc1 | i | i
Cc1ccc(C)c(S(=O)(=O)Nc2ccc(O)c(Sc3ncn[nH]3)c2)c1 | i | nt
CCN(Cc1ccccc1)S(=O)(=O)c1ccc(C(=O)N2CCN(c3nc4ccccc4s3)CC2)cc1 | i | i
COc1ccc(CN(C(=O)CSc2nnc(-c3ccccc3F)o2)c2ccc(F)cc2)cc1 | nt | i
COC(CNC(=O)c1coc2nc3ccccc3nc12)OC | 74 | nt
Oc1ccc(Nc2nc3ccccc3nc2Nc2ccc(O)cc2)cc1 | i | 70
CCN(CC)c1ccc(/C=N/Nc2ccccc2)c(O)c1 | nt | 51
C#CC1CN(Cc2ccccc2)CC(C#C)N1C (stereo not drawn) | i | i
CC(C)Cn1c2c(c(O)c(C(=O)Nc3nc4ccccc4s3)c1=O)CCCC2 | 82 | nt
COc1ccc(N2CCN(C(CNC(=O)OCc3ccccc3)c3ccco3)CC2)cc1 (stereo not drawn) | i | i
Cc1ccccc1C(=O)c1cccn1CC(=O)NCCN1CCN(c2cccc(C)c2C)CC1 | i | i
CCN(CC)c1ccc(/C=N/Nc2cccc(C)c2)c(O)c1 | i | 58
COc1ccc(C2=NO[C@@H]3[C@@H]4C[C@@H]([C@H]5C(=O)N(c6ccc7c(c6)OCO7)C(=O)[C@@H]45)[C@H]23)cc1OC | i | i
CCOC(=O)c1c2c(n(C)c1COC)C(=O)C(=O)c1ccc(Br)cc1-2 | nt | 80
C=CCN(c1ccccc1)S(=O)(=O)c1ccc(Cl)c(C(=O)OCC(=O)N(C)C2CCS(=O)(=O)C2)c1 (stereo not drawn) | i | nt
Cc1ccc(C)n1-c1ccc(C(=O)N/N=C/c2ccncc2)cc1 | i | nt
